# Reference: PubChem BioAssay (Tox21)
# Inconclusive results are not listed. A call without a number means that no potency is given here. Activity calls are given as the source filed them. Unless noted, calls follow the shape of the dose curve; as a rule, active = well fitted curve in the direction sought with a large enough effect in the repeat runs; inconclusive = weak or mixed curves; inactive = flat fitted curve, though single readings scatter.
# System: not listed separately
# Assay: qHTS assay to test for compound auto fluorescence at 460 nm (blue) in HepG2 cells (AID 720687)
# Conditions: autofluorescence 405/460 nm, 1 h; series mostly up to 91.3 µM
# Summary of the method: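 HepG2 cells in MEM with 10% FBS, attached overnight at 37 C, were exposed to compound or DMSO for 1 hr at 37 C, 5% CO2. Blue fluorescence was read at 405/460 nm, with triamterene as reference fluorophore.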
row,SMILES,outcome
1,CCCc1nn(C)c2c(=O)[nH]c(-c3cc(S(=O)(=O)N4CCN(C)CC4)ccc3OCC)nc12,inactive
2,CO[C@@]1(NC(=O)CSC[C@@H](N)C(=O)O)C(=O)N2C(C(=O)O)=C(CSc3nnnn3C)CS[C@@H]21,inactive
3,CN(C)CCN(C)CCN(C)C,inactive
4,Cc1ccc(C(=O)Nc2ccc(S(=O)(=O)O)c3cc(S(=O)(=O)O)cc(S(=O)(=O)O)c23)cc1NC(=O)c1cccc(NC(=O)Nc2cccc(C(=O)Nc3cc(C(=O)Nc4ccc(S(=O)(=O)O)c5cc(S(=O)(=O)O)cc(S(=O)(=O)O)c45)ccc3C)c2)c1,inactive
5,C=C(C)C(=O)OCCOCCOCCOCCOC(=O)C(=C)C,inactive
6,OCCCCCO,inactive
7,CO[Si](C)(OC)c1ccccc1,inactive
8,CC1=NS(=O)(=O)c2cc(Cl)ccc2N1,inactive
9,CCOC(=O)CCC(=O)OCC,inactive
10,CC1(C)[C@@H]2CC[C@@]1(C)[C@H](O)C2,inactive
11,CCCC(C)C(=O)OCC (stereo not given),inactive
12,CCCCS(=O)(=O)N[C@@H](Cc1ccc(OCCCCC2CCNCC2)cc1)C(=O)O,inactive
13,c1coc(CNc2ncnc3nc[nH]c23)c1,inactive
14,CCOC(=O)COc1cc(-n2ncc(C(F)(F)F)c(C)c2=O)c(F)cc1Cl,inactive
15,CC(C)CCCO,inactive
16,CC(=O)N1C[C@H](O)C[C@H]1C(=O)O,inactive
17,O=S(=O)(O)c1cccc2c(S(=O)(=O)O)cccc12,inactive
18,C=CN1CCCCCC1=O,inactive

row,SMILES,outcome
1,C[N+]1(C)[C@@H]2CC(OC(=O)[C@H](CO)c3ccccc3)C[C@H]1[C@@H]1O[C@@H]12 (stereo not given in full),inactive
2,CC(C)C[C@@H](N)C(=O)O,inactive
3,CCCCCCCCCCCCSC,inactive
4,C=CCOCC(O)CO (stereo not given),inactive
5,CC(=O)Oc1cccc(C)c1,inactive
6,CC1=CCC(O)(C(C)C)CC1 (stereo not given),inactive
7,CCOC(=O)COC(=O)c1ccccc1C(=O)OCC,inactive
8,COC(=O)Nc1ccc(Cl)c(Cl)c1,inactive
9,CCCCCCC1CCC(=O)O1 (stereo not given),inactive
10,CC[C@H]1OC(=O)[C@H](C)[C@@H](O[C@H]2C[C@@](C)(OC)[C@@H](O)[C@H](C)O2)[C@H](C)[C@@H](O[C@@H]2O[C@H](C)C[C@H](N(C)C)[C@H]2O)[C@](C)(OC)C[C@@H](C)C(=O)[C@H](C)[C@@H](O)[C@]1(C)O,inactive
11,C=CC(C)(CCC=C(C)C)OC(=O)CC (stereo not given),inactive
12,CC(=O)c1ccc2ccccc2c1,inactive
13,CC(C)(C)C(=O)Oc1ccc(S(=O)(=O)Nc2ccccc2C(=O)NCC(=O)O)cc1,inactive
14,CC(N)C12CC3CC(CC(C3)C1)C2 (stereo not given),inactive
15,O=C(O)c1cc(C(=O)O)cc(C(=O)O)c1,inactive
16,CCC(=O)OCc1ccccc1,inactive
17,CC(C)C1CCC(O)CC1 (stereo not given),inactive
18,COc1cc(C(=O)OC(COCCC(C)C)CN2CCOCC2)cc(OC)c1OC (stereo not given),inactive

# Target: Glucocorticoid receptor (Homo sapiens) (UniProt P04150)
# Assay: qHTS assay to identify small molecule agonists of the glucocorticoid receptor (GR) signaling pathway (AID 720691; active = well fitted activation curve with a large enough effect in the signal ratio in the repeat runs, not every such curve was filed as active; the % refers to the signal ratio)
# Conditions: GR-bla HeLa, beta-lactamase reporter ratio, 18 h; series mostly up to 62.4 µM
# Summary of the method: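 GR-bla HeLa cells (beta-lactamase reporter under glucocorticoid response element) were plated 4 h at 37 C/5% CO2, given compounds in DMSO, and incubated 18 h at 37 C. LiveBLAzer B/G FRET substrate was added for 2 h at room temperature, then fluorescence intensity read.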
# Chain of Glucocorticoid receptor (Homo sapiens) (P04150 whole entry, looked up): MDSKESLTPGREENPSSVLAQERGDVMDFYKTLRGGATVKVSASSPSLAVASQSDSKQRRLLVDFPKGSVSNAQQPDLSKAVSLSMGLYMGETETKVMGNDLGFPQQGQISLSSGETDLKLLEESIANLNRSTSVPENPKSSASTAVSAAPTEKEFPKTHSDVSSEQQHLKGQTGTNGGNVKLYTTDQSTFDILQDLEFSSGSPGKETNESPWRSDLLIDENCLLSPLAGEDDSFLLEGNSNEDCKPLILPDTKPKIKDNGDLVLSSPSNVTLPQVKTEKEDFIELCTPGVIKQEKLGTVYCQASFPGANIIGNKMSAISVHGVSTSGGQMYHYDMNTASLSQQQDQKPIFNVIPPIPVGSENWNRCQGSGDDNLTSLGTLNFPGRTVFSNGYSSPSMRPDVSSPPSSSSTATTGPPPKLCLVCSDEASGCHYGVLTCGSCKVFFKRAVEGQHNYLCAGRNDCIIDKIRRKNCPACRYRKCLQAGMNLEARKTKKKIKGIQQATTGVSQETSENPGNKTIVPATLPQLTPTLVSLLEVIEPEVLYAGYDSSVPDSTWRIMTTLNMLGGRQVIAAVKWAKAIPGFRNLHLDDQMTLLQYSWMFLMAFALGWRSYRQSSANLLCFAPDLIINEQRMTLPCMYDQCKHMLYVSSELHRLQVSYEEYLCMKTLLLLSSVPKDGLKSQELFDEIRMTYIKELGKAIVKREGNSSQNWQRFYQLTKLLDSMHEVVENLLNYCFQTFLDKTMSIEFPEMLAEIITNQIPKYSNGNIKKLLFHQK
row,SMILES,Potency
1,CCCc1nn(C)c2c(=O)[nH]c(-c3cc(S(=O)(=O)N4CCN(C)CC4)ccc3OCC)nc12,inactive
2,CN(C)CCN(C)CCN(C)C,inactive
3,Cc1ccc(C(=O)Nc2ccc(S(=O)(=O)O)c3cc(S(=O)(=O)O)cc(S(=O)(=O)O)c23)cc1NC(=O)c1cccc(NC(=O)Nc2cccc(C(=O)Nc3cc(C(=O)Nc4ccc(S(=O)(=O)O)c5cc(S(=O)(=O)O)cc(S(=O)(=O)O)c45)ccc3C)c2)c1,inactive
4,CO[Si](C)(OC)c1ccccc1,inactive
5,CC1=NS(=O)(=O)c2cc(Cl)ccc2N1,inactive
6,CCOC(=O)CCC(=O)OCC,inactive
7,CC1(C)[C@@H]2CC[C@@]1(C)[C@H](O)C2,inactive
8,CCCC(C)C(=O)OCC (stereo not given),inactive
9,c1coc(CNc2ncnc3nc[nH]c23)c1,inactive
10,CCOC(=O)COc1cc(-n2ncc(C(F)(F)F)c(C)c2=O)c(F)cc1Cl,inactive
11,CC(C)CCCO,inactive
12,CC(=O)N1C[C@H](O)C[C@H]1C(=O)O,inactive
13,O=S(=O)(O)c1cccc2c(S(=O)(=O)O)cccc12,inactive
14,C=CN1CCCCCC1=O,inactive
15,C[N+]1(C)[C@@H]2CC(OC(=O)[C@H](CO)c3ccccc3)C[C@H]1[C@@H]1O[C@@H]12 (stereo not given in full),inactive
16,CC(C)C[C@@H](N)C(=O)O,inactive
17,CCCCCCCCCCCCSC,inactive
18,C=CCOCC(O)CO (stereo not given),inactive
19,CC1=CCC(O)(C(C)C)CC1 (stereo not given),inactive
20,CCOC(=O)COC(=O)c1ccccc1C(=O)OCC,inactive
21,COC(=O)Nc1ccc(Cl)c(Cl)c1,inactive
22,CC[C@H]1OC(=O)[C@H](C)[C@@H](O[C@H]2C[C@@](C)(OC)[C@@H](O)[C@H](C)O2)[C@H](C)[C@@H](O[C@@H]2O[C@H](C)C[C@H](N(C)C)[C@H]2O)[C@](C)(OC)C[C@@H](C)C(=O)[C@H](C)[C@@H](O)[C@]1(C)O,inactive
23,C=CC(C)(CCC=C(C)C)OC(=O)CC (stereo not given),inactive
24,CC(=O)c1ccc2ccccc2c1,inactive
25,CC(N)C12CC3CC(CC(C3)C1)C2 (stereo not given),inactive
26,O=C(O)c1cc(C(=O)O)cc(C(=O)O)c1,inactive
27,CCC(=O)OCc1ccccc1,inactive
28,CC(C)C1CCC(O)CC1 (stereo not given),inactive
29,COc1cc(C(=O)OC(COCCC(C)C)CN2CCOCC2)cc(OC)c1OC (stereo not given),inactive
